Source: PubChem (several laboratories)
Most compounds without a hit are left out; they make up all but 0.74% or so of the library.
UGM FP inh: blocks M. tuberculosis UGM enzyme. inhibition, % at 10 µM. AID 504406. 0.06% of 320,000 active. P9WIQ1. purified UGM, fluorescence polarization probe displacement; in the data active = inhibition above about 10%, passing the limit was not always enough
FadD28 FP inh: blocks FadD28 binding to the bisubstrate probe | inhibition, % at 12.5 µM | 0.22% of 360,000 active | fluorescence polarization; in the data active = inhibition above about 8.5%, passing the limit was not always enough
MazEF act: activators of E. coli MazEF toxin-antitoxin RNase; activation, % at 20 µM; FAM/BHQ RNA-DNA oligo cleavage fluorescence, 5 h; 0.32% of 350,000 active; in the data active = activation above about 50%
Target sequence (P0AE70 whole entry, looked up): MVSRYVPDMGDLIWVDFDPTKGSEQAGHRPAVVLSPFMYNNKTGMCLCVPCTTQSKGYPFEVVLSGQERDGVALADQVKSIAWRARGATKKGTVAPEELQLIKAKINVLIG
Vc quorum ag: quorum light induction in luxS cqsA deficient V. cholerae; V. cholerae BH1578 lux reporter, luminescence, 6 h; activation, % at 18.7 µM; 0.16% of 350,000 active; AID 588436; in the data active = activation mostly above about 9.7%, no sharp cut-off
Mtb bLac sens: beta-lactam sensitization of Mtb H37Rv | M. tuberculosis H37Rv growth with meropenem, percent inhibition | inhibition, % at 25 µM | 0.27% of 330,000 active | AID 434955; call rule not given here;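 note: growth measured after seven days incubation then overnight dye step; 0% = bacteria only wells and 100% = bacteria with antibiotic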
Rv3671c protease: Rv3671c (M. tuberculosis) protease inhibition; 0.048% of 320,000 active; P9WHR9; inhibition, % at 5.96 µM; AID 2606; in the data active = inhibition above about 38%;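 note: extracellular domain of Rv3671c used as enzyme; 0% = enzyme with DMSO and 100% = no enzyme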
Target sequence (P9WHR9 whole entry, looked up, the tested form may be a part): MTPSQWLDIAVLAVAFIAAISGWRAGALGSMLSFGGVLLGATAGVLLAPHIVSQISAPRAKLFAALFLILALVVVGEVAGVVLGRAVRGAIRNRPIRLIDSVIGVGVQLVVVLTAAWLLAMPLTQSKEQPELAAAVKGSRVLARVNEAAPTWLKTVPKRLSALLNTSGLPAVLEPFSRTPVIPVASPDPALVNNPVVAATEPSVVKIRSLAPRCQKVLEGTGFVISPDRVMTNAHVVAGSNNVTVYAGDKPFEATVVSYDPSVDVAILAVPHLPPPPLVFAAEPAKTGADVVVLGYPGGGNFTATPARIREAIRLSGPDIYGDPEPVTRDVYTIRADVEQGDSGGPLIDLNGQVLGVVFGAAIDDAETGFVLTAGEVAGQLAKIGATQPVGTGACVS
Numbers without * were called inactive; i = inactive; ? = inconclusive; / = not tested or not shown; + = active, no number.

SMILES	UGM FP inh	FadD28 FP inh	MazEF act	Vc quorum ag	Mtb bLac sens	Rv3671c protease
Cc1ccccc1OCc1nnc(SCc2cc(=O)[nH]c3ccccc23)o1	2	-2	65*	i	1	-7
Cc1ccnc2nc(C(=O)OCC(=O)Nc3ccc4c(c3)OCCO4)nn12	-1	1	10	-1	-6	2
O=C(NCCc1ccc(C(F)(F)F)cc1)C1CCC(=O)N(CCc2cccc(F)c2)C1 (stereo not given)	-1	-8	64*	i	0	-3
CC1(C)CSC(C)(C)C(=O)N1	/	3	5	i	/	/
CCOC(=O)C1=C(O)c2ccccc2C(=O)/C1=C\c1ccc(C)cc1	-1	0	151*	0	6	-75
CCc1nnc(NC(=O)CSc2nc(-c3ccc(F)cc3)cc(-c3ccccc3)c2C#N)s1	/	0	63*	0	/	/
CC(=O)n1cc(C=C2C(=O)NC(=O)NC2=O)c2ccccc21	1	0	3	i	7	-11
Cn1cc(C=C2C(=O)NC(=O)NC2=O)c2ccccc21	8	0	+	i	-6	8
Cc1ccc(C(=O)c2sc3nsc(C)c3c2N)cc1	-1	-1	62*	-5	61	-4
Cc1ccc(S(C)(=O)=O)cc1C(=O)OCC(=O)N1CCCC1=O	/	-1	8	i	/	/
COC(=O)NC(Nc1sc2c(c1C(N)=O)CCCC2)(C(=O)OC)C(F)(F)F (stereo not given)	-1	-2	5	17*	-1	0
CCc1cccc2c(C(=O)COC(=O)c3ccc([N+](=O)[O-])s3)c[nH]c12	0	33*	13	-1	100	-18
CC(=O)Nc1ccc(S(=O)(=O)Nc2nc3ccccc3nc2Nc2ccc(C(=O)O)c(O)c2)cc1	3	25*	-29	i	-3	-6
c1ccn(-c2ccc(-c3ccn[nH]3)cc2)c1	4	-1	+	0	-4	-3
Cc1ccccc1C1CC(=O)Oc2cc(O)ccc21 (stereo not given)	/	13*	-151	-1	/	/
COc1cc(C(=O)N2CCC2(C)C(=O)NC(C)C)cc(OC)c1OC (stereo not given)	/	-1	/	-1	/	/
O=C(O)[C@@H]1CCCN1S(=O)(=O)c1cccc2cccnc12	3	0	-3	-2	-6	1
COc1cccc(-n2nnc3c(=O)n(Cc4cccc(F)c4)cnc32)c1	1	1	-9	-1	10	0
O=C(NCc1ccccc1)c1ccc2c(=O)n(CC3CCCO3)c(=S)[nH]c2c1 (stereo not given)	-1	-7	4	i	7	-14
Nc1nnc(SCCCOc2ccc(F)cc2)s1	2	13*	3	i	4	-5
CC1=NN(c2ccc([N+](=O)[O-])cc2)C(=O)/C1=C\N(C)C	-2	-2	-13	4	-4	-15
CC(C)CNC(=S)NNC(=O)c1csc2c1CCC(C)C2 (stereo not given)	3	-2	-3	4	0	-3
N=C1CCC(=N)c2c1c(O)c1ccccc1c2O	2	14*	-66	0	7	-17
N#Cc1c(N2CCCC(O)C2)nc(N)c2c(N)nc3c(c12)CC(=O)N3C12CC3CC(CC(C3)C1)C2 (stereo not given)	4	25*	-18	3	?	-93
Cc1nc(SCC(=O)Nc2ccc3c(c2)OCCO3)c2oc3ccccc3c2n1	-1	-3	54*	1	34	-11
SMILES	UGM FP inh	FadD28 FP inh	MazEF act	Vc quorum ag	Mtb bLac sens	Rv3671c protease
COc1ccccc1C(=O)Nc1cc(Cl)ccc1O	-2	-1	4	i	12	-3
CCOc1ccc(Cn2c3ccc(OC)cc3c3nc4ccccc4nc32)cc1OC	3	-3	-21	i	9	1
Nc1nnc(CC(=O)N/N=C/c2cc([N+](=O)[O-])cc(Br)c2O)s1	-1	37*	1	0	4	7
CCN(CC)c1ccc(C=Nc2ccc(C)cc2)c(O)c1	0	-4	2	0	56	-1
Cc1nc(NC(=O)c2ccccc2)sc1-c1csc(Nc2cccc(F)c2)n1	-2	/	/	/	0	-14
O=C(Nc1nnc(-c2ccccc2)o1)c1cccc(N2C(=O)CCC2=O)c1	3	-2	8	-3	-9	-6
CCC(C)NCCOc1ccc(Br)cc1 (stereo not given)	1	-2	1	2	-11	3
Cc1sc(NC(=O)c2sc3nc4c(C)cccc4cc3c2N)c(C#N)c1C	3	-2	-2	0	6	-18
Nc1ccc2c(c1)-c1ccccc1S(=O)(=O)N2	1	25*	8	0	5	-2
O=C(COC(=O)c1ccc(O)cc1O)Nc1nnc(-c2ccccc2)o1	2	1	5	6	8	11
CCOC(=O)Cn1c(=O)c(-c2ccccc2NCc2ccccc2)nc2ccccc21	0	1	61*	0	1	-3
CC(=O)c1c(C)nn(CC(=O)NC2CCCN(Cc3ccc(CC(C)C)cc3)C2)c1C (stereo not given)	-2	-4	5	0	-1	7
O=[N+]([O-])c1ccc(N2CCCCCC2)c2nonc12	2	?	i	-1	6	-41
Cc1ccc([N+](=O)[O-])cc1-c1ccc(/C=C(\C#N)c2[nH]nc(N)c2C#N)o1	0	9.4*	-16	i	3	-28
CCN(CC)CCNC(=O)c1ccc(NC(=O)Cc2ccsc2)cc1	2	0	2	i	-2	-4
CC/C(=N\NC(=O)c1ccccc1O)c1c(O)n(C2CCCCC2)c(=O)[nH]c1=O	-2	15*	2	-1	5	16
Cc1ccc(-n2ncc3c2CC(C)(C)CC3NC(=O)CCc2ccc(=O)[nH]n2)cc1 (stereo not given)	2	-2	2	0	1	-8
Cc1nn(-c2ccccc2)c2sc(C(=O)OCc3nnc(-c4ccccc4)o3)cc12	-1	0	-4	22*	1	5
CCC(=O)Nc1cccc(-n2nnnc2SCC(=O)c2ccc(C)c(C)c2)c1	-1	11*	-14	0	10	-35
O=C(O)CCCN1C(=O)/C(=C\c2ccco2)SC1=S	/	5	-1	-1	/	/
OC(Cn1ccnc1)c1ccc(Cl)cc1Cl (stereo not given)	-1	-1	159*	i	-5	8
COc1ccc(Cn2c(C)nc3ccc([N+](=O)[O-])cc3c2=O)cc1	0	0	9	i	8	6
